DT40 TDP1 no CPT = qHTS for Inhibitors of human tyrosyl-DNA phosphodiesterase 1 (TDP1): qHTS in cells in absence of CPT; AID 686978, 2013; 15% of 420,000 active; Potency, µM (highest dose often 46.2 µM), for inactives: top-dose activity change, negative = growth inhibition, hits mostly inhibitors; DT40 Tdp1-/- hTDP1 cells, no CPT, ATP luminescence, 48 h; further: potency means the concentration at half of the fitted maximal effect; on the % scale 0 is the no-effect control and ±100 the full control effect; nearly all actives have a fitted effect of over 55% in size
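Camptothecin absent (DMSO only). Human TDP1-complemented DT40 knockout cells, 400 cells/well, 37 °C for minimum 48 hr; ATP measured via CellTiter-Glo, 30 min dark incubation, luminescence.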
HepG2 viability = HepG2 cytotoxicity, counter-screen for TGF-b inhibitors; HepG2 CAGA-GFP viability, ATP luminescence, 18 h; Potency, µM (series often up to 46.1 µM), for inactives: top-dose activity change, negative = cytotoxicity, usual class: cytotoxic; 0.76% of 410,000 active; further: potency means the concentration at half of the fitted maximal effect
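CellTiter-Glo luminescence gave cytotoxicity after 18 hours at 37 degrees C. The cells were HepG2 CAGA-GFP in 1% FBS DMEM, stimulated with 500 pg/mL TGF-beta after compound addition. %Activity was normalised to no-cell wells (complete cell-killing) and DMSO (no toxicity), and curves were fitted and classified.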
IL1B secr inh = inflammasome signaling inhibition, IL-1 beta readout. THP-1 LPS/ATP IL-1B secretion, AlphaLISA, 16 h; hits give low values. activity change, % at 57.5 µM. 4.7% of 360,000 active; in the data active means activity change below about -50%; inconclusive means mostly about -30% to -49%; further: on the % scale 0 is the no-effect control and ±100 the full control effect
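THP-1 cells pretreated 1 hr with compounds (up to 57.5 uM final), then stimulated with LPS (250 ng/mL final) plus ATP (1.25 mM final); secreted IL-1B measured by AlphaLISA after 16 hr, decreased signal indicating inhibition.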
S-ASM inh = human S-ASM enzyme inhibition | P17405 | placental ASM, HMU-PC fluorogenic substrate, 60 min | Potency, µM (top dose mostly 57.5 µM), inactives show at the highest dose activity change, negative = inhibition, actives largely listed as inhibitors | 0.006% of 340,000 active | AID 504937; further: potency means the concentration at half of the fitted maximal effect
Target sequence (P17405 47-631 limits assumed): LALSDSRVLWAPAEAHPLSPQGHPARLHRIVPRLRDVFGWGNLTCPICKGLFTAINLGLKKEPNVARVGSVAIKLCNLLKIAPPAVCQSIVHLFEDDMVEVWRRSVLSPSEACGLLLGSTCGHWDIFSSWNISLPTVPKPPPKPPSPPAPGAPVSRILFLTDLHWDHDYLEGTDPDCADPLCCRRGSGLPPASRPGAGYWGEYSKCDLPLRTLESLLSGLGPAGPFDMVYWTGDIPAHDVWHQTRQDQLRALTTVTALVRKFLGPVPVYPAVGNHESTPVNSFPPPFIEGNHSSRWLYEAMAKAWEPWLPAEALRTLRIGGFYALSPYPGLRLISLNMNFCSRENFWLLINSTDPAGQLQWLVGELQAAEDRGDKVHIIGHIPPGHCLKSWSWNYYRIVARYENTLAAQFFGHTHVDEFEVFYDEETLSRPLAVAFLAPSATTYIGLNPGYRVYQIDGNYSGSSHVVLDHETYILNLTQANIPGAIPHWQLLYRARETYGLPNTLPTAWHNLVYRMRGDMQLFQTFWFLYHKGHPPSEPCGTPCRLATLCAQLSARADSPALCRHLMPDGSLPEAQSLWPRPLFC
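qHTS format. ASM enzyme prepared from human placenta hydrolyses the fluorogenic substrate HMU-PC0 (9 uM final) over 60 min at 37 °C after a 10 min compound preincubation.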
DT40 TDP1 CPT = DT40-hTDP1 cell growth loss with CPT; Potency, µM (highest dose often 46.2 µM), inactives show at the highest dose activity change, negative = growth inhibition, actives largely listed as inhibitors; 12% of 420,000 active; chicken DT40 Tdp1-/-;hTDP1 cells + 20 nM CPT, ATP luminescence, 48 h; further: potency means the concentration at half of the fitted maximal effect; on the % scale 0 is the no-effect control and ±100 the full control effect; nearly all actives have a fitted effect of over 55% in size
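Chicken DT40 Tdp1-/- cells stably complemented with human TDP1 were seeded at 400 cells/well in medium containing 20 nM camptothecin, exposed to pin-transferred compounds, and grown at 37 °C for at least 48 hr. Viability was read as ATP luminescence.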
TGFb inhibitor = TGF-b pathway inhibition; HepG2 CAGA-GFP TGF-b/SMAD3 reporter, GFP fluorescence, 18 h; TGF-beta stimulated, 500 pg/mL final; AID 588855; Potency, µM (titrated, usually from 46.1 µM), inactives show top-dose activity, negative = inhibition, most hits filed as inhibitors; 1.2% of 410,000 active; further: potency means the concentration at half of the fitted maximal effect; on the % scale 0 is the no-effect control and ±100 the full control effect; nearly all actives have a fitted effect of over 65% in size
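GFP signal (ex488/em500-530) from TGF-beta-stimulated HEPG2 CAGA-GFP cells, 500 pg/mL final, 18 h at 37 degrees C in DMEM plus 1% FBS, normalized to unstimulated and DMSO-stimulated controls.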
* marks the source's active call; other numbers are inactive results; i = inactive; ? = inconclusive; . = no result shown. Hits are enriched below; roughly 19% of the tested compounds scored in any of these assays. Unless noted, the call rests on the fitted dose curve; in most records, active means well fitted curve in the direction sought with a large enough effect; inconclusive means small, poorly fitted or top-dose-only effect, or another doubt; inactive means no such curve, though single readings can be large; an effect the other way counts as inactive or inconclusive.

SMILES | DT40 TDP1 no CPT | HepG2 viability | IL1B secr inh | S-ASM inh | DT40 TDP1 CPT | TGFb inhibitor
C=C(C)C(=O)Oc1ccc(N=Nc2ccc(C)cc2)ccc1=O | 2.9µM* | -32% | ? | -3% | 10µM* | ?
COc1cc(/C=N/NC(=O)c2cc(-c3ccccc3Cl)nc3ccccc23)cc(OC)c1O | 6.5µM* | 5% | -10 | -22% | ? | -32%
CCOc1ccccc1NC(=O)CCNC(=O)Cn1ccc2ccccc2c1=O | -12% | -7% | -19 | 1% | -14% | 18%
Cc1ccc2nc(-c3ccc(NC(=O)c4ccccc4S(C)(=O)=O)cc3)sc2c1 | 8.2µM* | -41% | . | . | ? | 0%
CCCCc1c(-c2ccccc2OC)ncn1CCc1ccc(OC)cc1 | 23µM* | . | -79* | . | 18µM* | .
Clc1ccc2nc(-c3ccccn3)c(Nc3ccc4c(c3)OCO4)n2c1 | 21µM* | 11% | 6 | -2% | ? | 15%
CC(=O)N1CCN(S(=O)(=O)c2ccc(C)cc2)C1c1ccc(N(C)C)cc1 (centres undefined) | ? | -5% | 10 | -1% | -26% | 6%
CCCCN(C(=O)c1nn(C)c(=O)c2ccccc12)c1c(N)n(CC(C)C)c(=O)[nH]c1=O | -8% | 6% | -2 | 11% | -17% | -1%
O=C(Cc1ccc(NC(=O)C2CCN(C(=O)c3ccccc3)CC2)cc1)Nc1cccc(C(=O)N2CCCC2)c1 | -6% | 3% | -18 | -3% | -15% | 12%
CN(C)c1ccc(/C=C/c2ccnc3ccc(Br)cc23)cc1 | 5.6µM* | -28% | . | . | 5.6µM* | 20%
CCN(CC)CCOC(=O)c1ccc(N/C=C(/C#N)c2nc(-c3ccc(OC)c(OC)c3)cs2)cc1 | 4.6µM* | -73% | -25 | -22% | -106% | -18%
CC(Sc1nncn1C)C(=O)Nc1ccc(Cl)cn1 (centres undefined) | 2% | -17% | 18 | -2% | -3% | -1%
CCOC(=O)N1CCN(S(=O)(=O)c2ccc(OCC(=O)OC)cc2)CC1 | -7% | -4% | -64* | 7% | -26% | -1%
c1ccc(CC2CCN(c3ncnc4sccc34)CC2)cc1 | 2.6µM* | -36% | -51* | -8% | 5.2µM* | ?
Cc1cc(NC(=O)CCCn2ccc([N+](=O)[O-])n2)n(Cc2ccc(F)cc2)n1 | -28% | -2% | 10 | 2% | -11% | 1%
COc1ccc(Cc2nc3ccccc3n2CC(=O)N/N=C/c2ccc(O)cc2)cc1OC | 14% | 6% | 36 | -1% | -3% | 8%
CC(C)[C@H](CN1CCC[C@H]1CN1C(N)=NC[C@@H]1Cc1ccccc1)N1C[C@@H](Cc2ccccc2)N(CCc2ccc(Cl)c(Cl)c2)C1=N | ? | -9% | ? | ? | 9.2µM* | 1%
CCCCN(CCCC)Cc1ccc(C(=O)NNC(=O)Nc2ccc(F)cc2)o1 | ? | 18µM* | -18 | 3% | ? | 0%
CCOc1ccc(Nc2cc(C(=O)NCc3ccccc3Cl)c3ccccc3n2)cc1 | ? | -3% | . | . | 10µM* | 3%
Cc1cccc(CN2CCC(C(=O)Nc3cccc(-c4cccc(F)c4)c3)CC2)n1 | 2.9µM* | -38% | ? | -6% | 8.2µM* | ?
COc1ccccc1S(=O)(=O)N(C)C[C@@H]1Oc2ncc(-c3ccc(C)cc3)cc2C(=O)N([C@H](C)CO)C[C@@H]1C | 16µM* | -6% | -13 | . | ? | -2%
Cc1cccc(NC(=O)CN(C)C(=O)/C=C/c2ccccc2)c1C | -26% | -11% | -17 | -2% | 8% | 2%
C[C@]12c3[nH]c4ccc(Cl)cc4c3CCN1C(=O)[C@@H](CC(=O)NCC13CC4CC(CC(C4)C1)C3)C[C@@H]2C(=O)N1CCCCC1 | 16µM* | 5% | -60* | -12% | 16µM* | 0%
CN(C)CCOC1c2ccccc2CCc2ccc3ccccc3c21 (centres undefined) | 21µM* | -18% | -86* | 2% | ? | ?
O=C(Cc1ccccc1)NC(Nc1cccc2ccccc12)C(Cl)(Cl)Cl (centres undefined) | 26µM* | -16% | 30 | -20% | ? | 3%
SMILES | DT40 TDP1 no CPT | HepG2 viability | IL1B secr inh | S-ASM inh | DT40 TDP1 CPT | TGFb inhibitor
CCOCCn1c(=NC(=O)CSCC(=O)Nc2cc(C)on2)sc2cc(OC)ccc21 | 6% | -6% | -3 | 0% | -19% | 2%
CCOc1cc2[nH]c(=S)n(Cc3ccc(C(=O)NCCCOC)cc3)c(=O)c2cc1OCC | 0% | 0% | 21 | 5% | -23% | 1%
O=C(/C=C/c1ccco1)NCC1OCCc2ccccc21 (centres undefined) | -3% | 16% | -6 | -5% | 7% | -2%
O=C(Cc1ccc(Oc2ccccc2)cc1)NO | ? | -21% | . | . | ? | -6%
CCOc1ccc(Sc2cc(C(=O)NC(C)CC)c3ccccc3n2)cc1 (centres undefined) | -15% | 4% | . | . | -15% | -4%
CCc1nnc(NC(=O)CCS(=O)(=O)c2ccccc2)s1 | ? | -10% | 4 | 0% | 26µM* | ?
C[C@@H]1CN([C@@H](C)CO)C(=O)c2cc(C#CC(C)(C)O)cnc2O[C@@H]1CN(C)C(=O)c1ccccc1F | -3% | 4% | -26 | . | 6% | 9%
CC(NC(=O)c1ccc(N2CCCC2)c([N+](=O)[O-])c1)c1ccc(S(N)(=O)=O)cc1 (centres undefined) | 14% | 0% | -18 | -4% | -18% | 96%
N#CCc1cnc2ccccc2n1 | -3% | 1% | 11 | -3% | -27% | 8%
N/C(=N\c1nc2ccccc2o1)NC(=O)c1ccccc1NC(=O)c1ccccc1 | 3.7µM* | -24% | 6 | 11% | 5.2µM* | -6%
COc1cccc(CCNc2ncnc3c2nnn3C)c1 | 8.2µM* | -44% | . | . | ? | ?
O=C(N/N=C/c1ccccn1)c1cc(-c2ccccc2Cl)n[nH]1 | 18µM* | -31% | -2 | -5% | ? | -15%
O=C(N/N=C/c1ccccn1)c1cc(C2CC2)nc2ccccc12 | ? | -1% | -102* | -3% | 23µM* | -3%
CN(C)C(=O)CN1C(=O)NC2(CCCc3ccccc32)C1=O (centres undefined) | 21% | -17% | -10 | 5% | -4% | 8%
CC(C1CC1)N(Cc1ccccc1)C(=S)Nc1ccccc1Cl (centres undefined) | -1% | 0% | -15 | -6% | -3% | ?

High-throughput results from PubChem BioAssay.
